The results in this text go back to PubChem BioAssay.

Test [1] can be described thus: rapamycin-like changes in RPL19A-GFP expression – cell-based, S. cerevisiae, multiplex flow cytometry, primary screen (AID 1862; in the data active = percent of DMSO control GFP below about 86%;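 note: lower values mimic rapamycin by blocking the RPL19A rise seen in DMSO cells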). The following applies: S. cerevisiae RPL19A-GFP strain, flow cytometry fluorescence, 3 h; at 10 µM; stronger effect = lower value. A general note: Flow cytometry measures light scatter and fluorescence of single cells or particles in a stream.
A short description of test [2]: TOR pathway GLN3 branch reporter MEP2-GFP changes – S. cerevisiae, multiplex flow cytometry, primary screen (AID 1867;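 active = GFP response, as percent of the DMSO control, above the screen-wide mean plus 3 SD, about 139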;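 note: median GFP channel fluorescence of barcode-gated MEP2-GFP cells measured by flow cytometry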). The following applies: S. cerevisiae MEP2-GFP strain, 3 h, at 10 µM, stronger effect = higher value.
Test [3] can be described thus: TOR pathway RTG branch CIT2 reporter changes – S. cerevisiae, GFP fusion, multiplex flow cytometry, primary screen (AID 1870;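 active = percent response above a set limit, the screen-wide mean plus 3 SD, cut at about 130% in these data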;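 note: barcoded CIT2-GFP strain pooled with four other GFP strains with rapamycin as positive control; median GFP fluorescence per well over plate mean of DMSO wells so 100% = DMSO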). The following applies: S. cerevisiae CIT2-GFP expression, 3 h, at 10 µM, stronger effect = higher value.
Test [4] is described as follows: TOR pathway LAP4-GFP level changes – S. cerevisiae, multiplex flow cytometry, primary screen (AID 1873;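 active = GFP signal, as percent of the solvent control, above the screen mean plus 3 SD, about 149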). The following applies: S. cerevisiae LAP4-GFP expression, 3 h, at 10 µM, stronger effect = higher value.
The nature of test [5]: yeast AGP1-GFP level changes, GLN3 branch – cell-based, multiplex flow cytometry, S. cerevisiae, primary screen (AID 1887;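 active = GFP signal above the screen-wide mean plus 3 SD, that is over about 124.5% of the solvent control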;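 note: AGP1-GFP fusion strain of S. cerevisiae within a five-strain barcoded multiplex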). The following applies: 3 h, at 10 µM, stronger effect = higher value.
The nature of test [6]: reduced mouse 2C T cell binding to pMHC/ICAM-1 vesicles – MLPCN validation set, flow cytometry, LFA-1/ICAM-1 modulator project, pilot screen (AID 2523;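 active = response below a set limit, under 55% cells CD8-positive and vesicle-bound, and CD8 cells' 90th-percentile brightness under 279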;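 for vesicle binding response: mean PE anti-B7-1 fluorescence of CD8+ cells relative to row control; 100% = QL9-loaded vesicles with DMSO vehicle in the same plate row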). The following applies: 2C mouse CD8+ T cells, at 7 µM, stronger effect = lower value; double positive events: measured here: CD8+/vesicle+ event percentage.
Test [7] addresses Integrin beta-1 (Homo sapiens) + Integrin alpha-4 (Homo sapiens) (UniProt P13612+P05556). Kind of test: alpha4beta1 integrin LIBS antibody binding reduction – U937 cells, HUTS-21 mAb, flow cytometry, validation set, VLA-4 allosteric modulator project, pilot screen (AID 2674;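 active = inhibition above 50%, about 3 SD of the validation set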;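 note: antibody binding induced by the VLA-4 ligand LDV present at three times its Kd; 0% = LDV ligand with antibody and no compound and 100% = antibody without LDV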). The following applies: HUTS-21 LIBS mAb binding, at 6.7 µM, stronger effect = higher value.
Test [8] in a line: calorie-restriction mimetic ROS inhibitors, yeast – validation compound set, pilot screen (AID 2706;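 active = superoxide response below 65% of plate, a cut near 3 SD across the whole screen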;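 note: yeast exposed to compound for one week at 30 degrees C before staining; 100% = mean of all compound wells on the same plate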). The following applies: S. cerevisiae aging, superoxide DHE fluorescence; at 10 µM; stronger effect = lower value.
The target of test [9] is Beta-adrenergic receptor kinase 1 (Homo sapiens) (UniProt P25098). Kind of test: GRK2 binders displacing RNA aptamer, biochemical, validation, human GRK2, bead flow cytometry (AID 488806;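 active = aptamer binding inhibition above 30%, about 3 SD of noise from non-fluorescent compounds; inactive = inhibition at or below 30%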). The following applies: bead-bound GRK2, FAM-aptamer displacement, at 10 µM, stronger effect = higher value.
The target of test [10] is Beta-2 adrenergic receptor (Homo sapiens) (UniProt P07550). Kind of test: agonist-induced loss of surface beta2AR – cell-based, FAP fluorogen, flow cytometry, validation set, pilot screen (AID 504459;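 active = percent response above 42, roughly 3 SD of non-fluorescent test compounds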;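 note: agonist-driven loss of surface beta2AR via internalization measured by FAP dye flow cytometry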). The following applies: Am2.2-beta2AR cells, at 10 µM, stronger effect = higher value.
Test [11] deals with AP-2 complex subunit beta (Homo sapiens) (UniProt P63010). Kind of test: beta-arrestin/AP2 interaction blockers – biochemical, validation set, GST-AP2 beads, flow cytometry, pilot screen (AID 504541;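 active = inhibition above 54%, about 3 SD of non-fluorescent compounds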;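 note: AP2 carries R879A mutation and is captured from E. coli lysate; bead-bound FITC arrestin peptide fluorescence measuring arrestin peptide binding to AP2; 0% = DMSO wells and 100% = excess unlabeled arrestin peptide control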). The following applies: FITC arrestin peptide, at 10 µM, stronger effect = higher value.
A short description of test [12]: cytosolic pH regulators acting via V-ATPase – S. cerevisiae, pHLuorin, HTS validation (AID 504600; in the data active = response above about 15%;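 note: plate controls were DMSO for no effect and reference compound for full effect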). The following applies: V-ATPase proton transport, at 10 µM, stronger effect = higher value.
Test [13] concerns anti-desmoglein-3 scFv antibody binding to human DSG3. Kind of test: blockers of pathogenic pemphigus antibody–desmoglein-3 binding – biochemical, validation compound set, bead-based, flow cytometry, pilot screen (AID 588368;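 active = binding below the plate cutoff, the plate median minus 3 SD, with a reading above zero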;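 note: signal is the median channel fluorescence of bead-bound GFP antibody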). The following applies: Protein G beads, DSG3-Fc, scFv-GFP binding, at 10 µM, stronger effect = lower value.
The subject of test [14] is Botulinum neurotoxin type F light chain protease (Clostridium botulinum). Kind of test: Clostridium botulinum type F light chain protease inhibitors, microsphere substrate cleavage, validation (AID 588459). The following applies: multiplex microsphere protease substrate cleavage assay, flow cytometry; at 10 µM; stronger effect = higher value.
The target in test [15] is Botulinum neurotoxin type A (Clostridium botulinum) (UniProt P0DPI0). Kind of test: BoNT/A light chain protease inhibitors, biochemical, multiplex microsphere flow cytometry, validation set (AID 588460). The following applies: at 10 µM, stronger effect = higher value.
Test [16] concerns the target Lethal factor (Bacillus anthracis) (UniProt P15917). The experiment in a line: Bacillus anthracis lethal factor inhibition, microsphere flow cytometry protease assay, validation at 10 µM (AID 588461). The following applies: multiplex microsphere protease cleavage assay, stronger effect = higher value.
Test [17] is described as follows: Nile Red efflux blockade in pump-expressing yeast – validation compound set, multiplex, phenotypic, pilot screen (AID 588506;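 active = efflux inhibition above 0.42, the validation set average plus 4 SD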;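 note: Nile Red retained in cells so higher fluorescence means more efflux inhibition; 0 = negative control wells and 1 = enniatin B 25 µM full block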). The following applies: S. cerevisiae pump-expressing triplex, Nile Red efflux flow cytometry; at 10 µM; stronger effect = higher value.
In test [18] the target is ATP-binding cassette sub-family B member 6 (Homo sapiens) (UniProt Q9NP58). The experiment in a line: blockers of ABCB6-driven porphyrin uptake – K562-ABCB6 cells, flow cytometry, validation set, pilot screen (AID 588550;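 active = inhibition above the screen-wide mean plus 3 SD, about 51%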;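 note: 0% = DMSO wells and 100% = benzethonium chloride 70 µM positive control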). The following applies: K562-ABCB6 porphyrin accumulation, 1 h, at 10 µM, stronger effect = higher value.
Test [19] is described as follows: AML differentiation inducers, ER-HoxA9 marrow cells – cell-based, GFP/MAC1 double positive, flow cytometry, validation set, primary screen (AID 588685;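 active = differentiation response of at least 50%, scaled between solvent and reference control, from cells with both markers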;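 note: compound exposure lasts four days before antibody staining and flow analysis; 0% = DMSO wells and 100% = 5 µM fulvestrant positive control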). The following applies: stronger effect = higher value.

Each structure is given as a SMILES string. Records with an inconclusive call do not appear. Calls of active or inactive are those of the source. Unless noted, the rule behind the calls is not given here.

Chain of Beta-adrenergic receptor kinase 1 (Homo sapiens) (P25098 whole entry, looked up): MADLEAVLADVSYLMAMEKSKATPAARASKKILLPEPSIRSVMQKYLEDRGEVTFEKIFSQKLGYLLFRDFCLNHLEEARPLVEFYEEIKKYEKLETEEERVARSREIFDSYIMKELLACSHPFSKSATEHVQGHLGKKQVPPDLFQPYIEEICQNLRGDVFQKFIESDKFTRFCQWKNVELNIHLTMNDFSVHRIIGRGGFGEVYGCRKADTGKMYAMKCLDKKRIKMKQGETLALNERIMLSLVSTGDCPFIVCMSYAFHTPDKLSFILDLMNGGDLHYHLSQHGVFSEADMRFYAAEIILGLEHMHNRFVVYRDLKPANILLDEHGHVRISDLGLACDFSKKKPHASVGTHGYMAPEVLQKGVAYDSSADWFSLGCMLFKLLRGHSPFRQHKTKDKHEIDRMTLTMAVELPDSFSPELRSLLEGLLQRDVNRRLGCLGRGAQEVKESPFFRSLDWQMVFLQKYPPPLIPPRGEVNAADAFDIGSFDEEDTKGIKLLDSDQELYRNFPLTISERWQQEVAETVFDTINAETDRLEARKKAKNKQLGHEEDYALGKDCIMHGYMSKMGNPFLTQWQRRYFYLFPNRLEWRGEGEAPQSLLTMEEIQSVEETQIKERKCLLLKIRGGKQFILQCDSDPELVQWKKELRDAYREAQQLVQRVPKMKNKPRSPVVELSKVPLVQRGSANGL
Chain of ATP-binding cassette sub-family B member 6 (Homo sapiens) (Q9NP58 whole entry, looked up): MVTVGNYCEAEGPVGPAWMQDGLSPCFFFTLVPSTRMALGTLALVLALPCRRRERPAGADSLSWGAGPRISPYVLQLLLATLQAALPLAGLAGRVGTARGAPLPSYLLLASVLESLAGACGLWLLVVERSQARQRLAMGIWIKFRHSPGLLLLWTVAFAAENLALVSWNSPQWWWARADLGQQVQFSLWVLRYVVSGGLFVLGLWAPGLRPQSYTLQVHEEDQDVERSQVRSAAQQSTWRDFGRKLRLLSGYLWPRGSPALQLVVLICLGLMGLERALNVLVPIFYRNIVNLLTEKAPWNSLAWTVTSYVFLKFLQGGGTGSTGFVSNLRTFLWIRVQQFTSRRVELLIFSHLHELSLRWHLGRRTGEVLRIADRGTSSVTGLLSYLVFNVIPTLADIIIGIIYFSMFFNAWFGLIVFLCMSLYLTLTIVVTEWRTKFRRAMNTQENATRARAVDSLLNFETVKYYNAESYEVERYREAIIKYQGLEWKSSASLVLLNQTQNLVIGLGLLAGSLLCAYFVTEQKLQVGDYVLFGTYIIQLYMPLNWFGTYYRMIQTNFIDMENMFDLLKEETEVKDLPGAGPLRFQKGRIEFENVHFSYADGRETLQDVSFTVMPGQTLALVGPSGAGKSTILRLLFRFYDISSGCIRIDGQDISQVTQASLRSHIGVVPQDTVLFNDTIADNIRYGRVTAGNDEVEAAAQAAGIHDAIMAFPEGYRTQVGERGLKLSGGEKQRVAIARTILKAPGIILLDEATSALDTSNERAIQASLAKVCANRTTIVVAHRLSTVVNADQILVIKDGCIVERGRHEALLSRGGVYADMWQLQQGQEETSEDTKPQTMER
Chain of Integrin beta-1 (Homo sapiens) + Integrin alpha-4 (Homo sapiens) (P05556 whole entry, looked up): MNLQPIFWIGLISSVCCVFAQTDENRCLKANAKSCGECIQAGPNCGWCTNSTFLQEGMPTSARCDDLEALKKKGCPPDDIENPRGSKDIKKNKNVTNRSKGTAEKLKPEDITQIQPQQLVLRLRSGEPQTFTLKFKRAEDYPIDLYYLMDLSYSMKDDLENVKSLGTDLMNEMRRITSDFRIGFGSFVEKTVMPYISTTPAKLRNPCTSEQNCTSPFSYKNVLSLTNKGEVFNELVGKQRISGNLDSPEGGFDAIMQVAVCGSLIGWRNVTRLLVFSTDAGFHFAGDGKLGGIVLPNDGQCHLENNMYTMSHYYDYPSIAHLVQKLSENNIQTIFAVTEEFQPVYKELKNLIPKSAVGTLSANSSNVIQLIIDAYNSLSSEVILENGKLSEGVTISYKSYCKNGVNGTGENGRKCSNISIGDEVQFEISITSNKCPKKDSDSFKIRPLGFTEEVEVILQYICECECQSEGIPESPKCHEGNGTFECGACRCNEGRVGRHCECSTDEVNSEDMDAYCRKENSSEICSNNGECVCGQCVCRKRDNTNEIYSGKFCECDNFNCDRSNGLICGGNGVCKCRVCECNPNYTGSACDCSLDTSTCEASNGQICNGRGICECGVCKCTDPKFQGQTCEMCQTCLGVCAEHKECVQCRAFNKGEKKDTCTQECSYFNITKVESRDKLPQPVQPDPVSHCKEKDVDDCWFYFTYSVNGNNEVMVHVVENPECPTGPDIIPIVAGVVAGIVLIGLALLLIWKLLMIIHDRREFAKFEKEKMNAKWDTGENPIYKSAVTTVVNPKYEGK
Chain of Integrin beta-1 (Homo sapiens) + Integrin alpha-4 (Homo sapiens) (P13612 whole entry, looked up): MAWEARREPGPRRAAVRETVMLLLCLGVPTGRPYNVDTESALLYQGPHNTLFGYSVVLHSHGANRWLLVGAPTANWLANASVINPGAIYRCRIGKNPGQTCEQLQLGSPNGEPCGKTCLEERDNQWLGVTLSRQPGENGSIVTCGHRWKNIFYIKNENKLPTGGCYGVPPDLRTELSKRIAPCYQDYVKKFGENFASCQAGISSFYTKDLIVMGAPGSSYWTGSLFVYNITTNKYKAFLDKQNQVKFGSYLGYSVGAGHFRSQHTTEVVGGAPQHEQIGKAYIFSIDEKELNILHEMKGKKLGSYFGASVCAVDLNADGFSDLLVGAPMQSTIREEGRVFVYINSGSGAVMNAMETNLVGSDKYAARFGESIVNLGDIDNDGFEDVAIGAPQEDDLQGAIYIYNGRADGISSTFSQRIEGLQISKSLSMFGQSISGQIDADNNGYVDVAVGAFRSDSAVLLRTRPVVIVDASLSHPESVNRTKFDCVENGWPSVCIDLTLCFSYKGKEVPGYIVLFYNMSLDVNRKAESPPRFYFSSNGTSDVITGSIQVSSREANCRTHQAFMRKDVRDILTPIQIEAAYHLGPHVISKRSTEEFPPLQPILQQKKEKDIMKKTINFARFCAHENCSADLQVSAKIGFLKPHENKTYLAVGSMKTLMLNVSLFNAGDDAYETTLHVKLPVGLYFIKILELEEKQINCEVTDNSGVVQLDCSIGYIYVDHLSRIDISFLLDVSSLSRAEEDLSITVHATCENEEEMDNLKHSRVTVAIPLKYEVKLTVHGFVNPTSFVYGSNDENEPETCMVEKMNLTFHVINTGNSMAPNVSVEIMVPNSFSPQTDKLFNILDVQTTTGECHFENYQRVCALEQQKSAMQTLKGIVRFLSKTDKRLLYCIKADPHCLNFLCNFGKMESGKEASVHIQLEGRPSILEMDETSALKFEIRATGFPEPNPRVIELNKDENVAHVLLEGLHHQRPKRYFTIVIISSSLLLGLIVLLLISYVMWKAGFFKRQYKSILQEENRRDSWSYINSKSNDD
Chain of AP-2 complex subunit beta (Homo sapiens) (P63010 whole entry, looked up, one chain of several): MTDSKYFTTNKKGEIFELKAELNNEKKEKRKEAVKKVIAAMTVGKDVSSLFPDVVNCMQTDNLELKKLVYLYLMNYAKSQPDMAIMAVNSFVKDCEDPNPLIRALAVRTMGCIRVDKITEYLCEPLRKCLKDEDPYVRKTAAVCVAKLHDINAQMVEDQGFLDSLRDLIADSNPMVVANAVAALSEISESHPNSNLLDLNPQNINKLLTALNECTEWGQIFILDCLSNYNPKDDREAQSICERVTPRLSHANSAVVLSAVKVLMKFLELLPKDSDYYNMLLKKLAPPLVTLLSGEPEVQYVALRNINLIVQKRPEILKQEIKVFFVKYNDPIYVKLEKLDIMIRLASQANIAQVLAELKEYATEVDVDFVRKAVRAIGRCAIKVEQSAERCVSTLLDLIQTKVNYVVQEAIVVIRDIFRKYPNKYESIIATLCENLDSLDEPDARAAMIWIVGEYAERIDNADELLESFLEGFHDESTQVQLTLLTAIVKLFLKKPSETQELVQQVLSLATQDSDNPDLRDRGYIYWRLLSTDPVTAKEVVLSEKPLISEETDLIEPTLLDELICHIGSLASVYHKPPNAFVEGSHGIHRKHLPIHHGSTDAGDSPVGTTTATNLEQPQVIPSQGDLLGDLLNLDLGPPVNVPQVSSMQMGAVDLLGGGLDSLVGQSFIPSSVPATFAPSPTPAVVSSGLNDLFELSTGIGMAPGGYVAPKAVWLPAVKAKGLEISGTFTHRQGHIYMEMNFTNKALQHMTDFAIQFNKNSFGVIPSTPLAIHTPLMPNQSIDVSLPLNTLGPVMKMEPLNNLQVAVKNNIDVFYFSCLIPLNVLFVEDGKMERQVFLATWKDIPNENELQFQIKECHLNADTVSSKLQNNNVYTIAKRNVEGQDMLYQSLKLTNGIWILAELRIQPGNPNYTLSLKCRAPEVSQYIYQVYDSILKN
Chain of Beta-2 adrenergic receptor (Homo sapiens) (P07550 whole entry, looked up): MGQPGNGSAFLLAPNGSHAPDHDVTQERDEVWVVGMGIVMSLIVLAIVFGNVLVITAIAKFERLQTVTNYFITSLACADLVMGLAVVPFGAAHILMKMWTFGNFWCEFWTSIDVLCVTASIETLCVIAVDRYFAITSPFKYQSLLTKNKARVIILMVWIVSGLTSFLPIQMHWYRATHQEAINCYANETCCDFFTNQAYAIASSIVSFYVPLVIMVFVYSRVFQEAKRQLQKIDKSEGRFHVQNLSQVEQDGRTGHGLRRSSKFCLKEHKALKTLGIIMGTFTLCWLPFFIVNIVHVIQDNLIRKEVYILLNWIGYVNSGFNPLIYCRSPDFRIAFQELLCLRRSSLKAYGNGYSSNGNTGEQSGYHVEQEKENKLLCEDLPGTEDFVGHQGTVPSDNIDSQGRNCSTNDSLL

For `CN1C(=O)N(C)C(=O)C2(Cc3ccccc3N3CCOCC32)C1=O` (stereo not given), the percent of DMSO control GFP in test [1] is 101% (inactive). Moreover, the GFP response vs DMSO is 103% (inactive) in test [2] and 93.7% (inactive) in [4]. The percent response of DMSO control in [3] is 102% (inactive). Further, the GFP response, % of DMSO in test [5] was 99.9% (inactive). Moreover, the double positive events in test [6] amounted to 64.2%. For the same molecule, the vesicle binding response in test [6] was 3430% (inactive). The inhibition was 8.28% (inactive) in [7]; -5.91% (inactive) in [11]; 5% (inactive) in [14]; 0.6% (inactive) in test [15]; 1.1% (inactive) in [16]; 5% (inactive) in test [18]. In test [8], the superoxide response (% of plate) is 109% (inactive). Moreover, the aptamer binding inhibition in [9] was 0% (inactive). For the same molecule, the response in test [10] was 4.14% (inactive); in test [12] it was 0.7% (inactive). Also, the binding (% of control) in test [13] was 102% (inactive). The efflux inhibition (fraction of control) in [17] is 0.62 (active). For the same molecule, in test [19], the differentiation response was 0% (inactive).

In the case of `CCn1ccnc1CN1CCCC(C(=O)c2cc(F)ccc2OC)C1` (stereo not given), the percent of DMSO control GFP in test [1] is 100% (inactive). Further, the GFP response vs DMSO in test [2] was 93% (inactive); in test [4], 99.9% (inactive). In addition, in test [3], the percent response of DMSO control is 96.7% (inactive). For the same molecule, the GFP response, % of DMSO in [5] was 102% (inactive). The same molecule displayed a double positive events in test [6] of 61.5%. For the same molecule, the vesicle binding response in test [6] is 125% (inactive). In addition, the inhibition in test [7] was -3.16% (inactive); in [11], 18.6% (inactive); in test [14] it was 0.8% (inactive); in test [15], -1.2% (inactive); in test [16], -1.6% (inactive); in test [18], 3% (inactive). Further, in test [8], the superoxide response (% of plate) is 96.9% (inactive). Moreover, the aptamer binding inhibition in test [9] was 2% (inactive). The response in test [10] is -6.87% (inactive); in test [12] it was 1.54% (inactive). For the same molecule, the binding (% of control) in test [13] is 98.4% (inactive). In addition, the efflux inhibition (fraction of control) in test [17] is -0.21 (inactive). Further, the differentiation response in test [19] is -8.8% (inactive).

As for `CN1C2CCC1CC(OC(=O)CCN1CCCC1)C2` (stereo not given), the percent of DMSO control GFP in test [1] is 105% (inactive). Also, the GFP response vs DMSO is 105% (inactive) in test [2] and 115% (inactive) in test [4]. Further, the percent response of DMSO control in test [3] was 107% (inactive). Besides, in test [5], the GFP response, % of DMSO is 113% (inactive). Moreover, the double positive events in test [6] is 61.6%. Further, the vesicle binding response in [6] was 194% (inactive). The inhibition in test [7] was 8.25% (inactive); in test [11], 33.9% (inactive); in test [14], 3.2% (inactive); in test [15] it was 1.3% (inactive); in [16], 1.5% (inactive); in test [18], 0% (inactive). The superoxide response (% of plate) in test [8] is 98.4% (inactive). In test [9], the aptamer binding inhibition was 4% (inactive). Moreover, the response is -8.97% (inactive) in test [10] and -1.35% (inactive) in test [12]. Also, the binding (% of control) in test [13] was 107% (inactive). Besides, in test [17], the efflux inhibition (fraction of control) is 0.08 (inactive). In test [19], the differentiation response is -0.06% (inactive).

As to `c1ccc2c3c([nH]c2c1)CNCC3`, the percent of DMSO control GFP in [1] is 100% (inactive). The GFP response vs DMSO in test [2] was 104% (inactive); in [4] it was 111% (inactive). The percent response of DMSO control in test [3] is 106% (inactive). Also, the GFP response, % of DMSO in [5] was 105% (inactive). In test [6], this molecule gave a double positive events of 55.3%. The vesicle binding response in test [6] was 82.8% (inactive). The inhibition in test [7] is -19.9% (inactive); in test [11], -0.49% (inactive); in test [14], -9.7% (inactive); in [15], 0.1% (inactive); in test [16], -60.3% (inactive); in test [18], -82% (inactive). Further, the superoxide response (% of plate) in [8] is 113% (inactive). Also, the aptamer binding inhibition in [9] was -5% (inactive). The response is -12.8% (inactive) in [10] and 0.12% (inactive) in test [12]. For the same molecule, in test [13], the binding (% of control) is 181% (inactive). Further, in [17], the efflux inhibition (fraction of control) was 0.395 (inactive). Moreover, in [19], the differentiation response is -0.18% (inactive).

What is called inhibition is the drop in the measured response relative to a control, in per cent.
